# Experimental data as given in PubChem BioAssay (Tox21).
# Values without a mark were called inactive. Results filed as inconclusive are left out. Entries that show only a call come without a potency. Active and inactive are the calls of the source. Unless noted, calls follow the shape of the full dose curve.
# Tests used:
# [1] = molecular target: Thyrotropin receptor (Homo sapiens) (UniProt P16473); assay: qHTS assay to identify small molecule agonists of the thyroid stimulating hormone receptor (TSHR) signaling pathway (AID 1224843); also: nearly all actives have a fitted effect of over 45% in size
# Chain of Thyrotropin receptor (Homo sapiens) (P16473 whole entry, looked up): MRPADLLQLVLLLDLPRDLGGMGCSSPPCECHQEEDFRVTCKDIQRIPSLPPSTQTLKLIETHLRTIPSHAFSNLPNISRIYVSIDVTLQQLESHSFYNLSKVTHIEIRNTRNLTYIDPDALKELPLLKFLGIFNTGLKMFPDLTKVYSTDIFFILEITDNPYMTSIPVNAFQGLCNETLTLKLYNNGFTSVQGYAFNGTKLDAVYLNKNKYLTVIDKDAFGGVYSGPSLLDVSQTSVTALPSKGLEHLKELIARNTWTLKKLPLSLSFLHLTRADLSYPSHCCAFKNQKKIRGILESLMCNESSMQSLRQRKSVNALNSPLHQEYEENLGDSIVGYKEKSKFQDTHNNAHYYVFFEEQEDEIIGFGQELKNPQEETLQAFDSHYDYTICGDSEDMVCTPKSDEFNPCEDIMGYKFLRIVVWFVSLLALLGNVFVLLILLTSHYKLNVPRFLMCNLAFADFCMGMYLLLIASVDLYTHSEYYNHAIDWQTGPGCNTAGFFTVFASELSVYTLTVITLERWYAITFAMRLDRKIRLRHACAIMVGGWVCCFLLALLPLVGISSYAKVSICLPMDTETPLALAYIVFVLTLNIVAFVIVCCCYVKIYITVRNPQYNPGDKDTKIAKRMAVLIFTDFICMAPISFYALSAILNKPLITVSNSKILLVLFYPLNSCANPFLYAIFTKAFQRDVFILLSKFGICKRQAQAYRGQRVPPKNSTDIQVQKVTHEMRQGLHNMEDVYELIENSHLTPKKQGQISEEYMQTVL
# How it was run: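 Agonist-mode screen: TSHR HEK293 cells received test chemicals for half an hour at room temperature, then HTRF cAMP detection reagents for one hour prior to fluorescence measurement. Each chemical ran as a 15-concentration series, triplicated.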
# [2] = qHTS assay to identify small molecule agonists of the hypoxia (HIF-1) signaling pathway - cell viability counter screen (AID 1224844); also: nearly all actives have a fitted effect of over 50% in size; also: potency is read from the fitted curve at half-maximal effect
# How it was run: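 Viability counter screen: HRE-bla ME-180 cells plated 5 hrs before compound addition, treated 17 hrs at 37C and 5% CO2, then CellTiter-Glo added after the FRET reporter read; luminescence after 30 min.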
# [3] = qHTS assay to identify small molecule agonists of H2AX (AID 1224845; active = well fitted activation curve with a large enough effect in the signal ratio in the repeat runs, not every such curve was filed as active; the % refers to the signal ratio)
# How it was run: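 Wild-type CHO-K1 cells, plated overnight, exposed 3hr at 37C to 15 concentrations (0.76% DMSO final). Lysed, then HTRF anti-pH2AX (S139) cryptate and anti-H2AX-d2 antibodies, 24 hr room temperature; 665/620 nm emission read.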
# [4] = qHTS assay to identify small molecule agonists of the hypoxia (HIF-1) signaling pathway (AID 1224846; active = well fitted activation curve with a large enough effect in the signal ratio in the repeat runs, not every such curve was filed as active; the % refers to the signal ratio)
# How it was run: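 Agonist mode reporter screen. ME-180 cells stably expressing bla under HRE control received test compounds in DMSO for 17 hrs (37C, 5% CO2), and beta-lactamase activity was then detected with the CCF4-AM FRET substrate.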
# [5] = qHTS assay to identify small molecule agonists of H2AX - cell viability counter screen (AID 1224847); also: top concentration of the series differs between compounds; nearly all actives have a fitted effect of over 30% in size
# How it was run: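 Viability of CHO-K1 (wild type) cells after 3 hr compound exposure was measured by CellTiter-Glo luminescence.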
# [6] = qHTS RealTime-Glo MT Cell Viability Assay in HepG2 cells - 24 hour (AID 1224867; active = well fitted curve in the direction sought with a large enough effect in the repeat runs; an effect the other way counts as inactive or inconclusive; also: nearly all actives have a fitted effect of over 50% in size)
# How it was run: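 HepG2 cells were seeded at 600 cells/well together with NanoLuc luciferase and a cell-permeant prosubstrate, preincubated 5 h at 37 C/5% CO2, then pin-dosed with compounds in DMSO. Nonlytic luminescence from viable cells was read at each time point.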
# [7] = qHTS RealTime-Glo MT Cell Viability Assay in HEK293 cells - 32 hour (AID 1224868; active = well fitted curve in the direction sought with a large enough effect in the repeat runs; an effect the other way counts as inactive or inconclusive; also: nearly all actives have a fitted effect of over 50% in size; also: potency is read from the fitted curve at half-maximal effect; as to activity change, negative = cytotoxic: top concentration of the series differs between compounds)
# How it was run: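 HEK293 cells were seeded at 600 cells/well together with NanoLuc luciferase and cell-permeant prosubstrate, preincubated 5 h at 37 C/5% CO2, then given compound in DMSO by pintool. Luminescence from viable-cell prosubstrate reduction was read repeatedly over 40 h.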
# [8] = A CellTox Green Cytotoxicity Assay to monitor cytotoxicity in HEK293 cells - 0 hour (AID 1224869; active = well fitted curve in the direction sought with a large enough effect in the repeat runs; an effect the other way counts as inactive or inconclusive; also: nearly all actives have a fitted effect of over 50% in size)
# How it was run: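 Dead-cell fluorescence measured kinetically: asymmetric cyanine dye, HEK293, 600 cells/well, 5 h settle, 23 nL cpd/DMSO, 37 C, reads 0–40 h every 8 h.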
# [9] = qHTS assay to identify small molecule antagonists of the estrogen related receptor (ERR) signaling pathway from Tox21 library (AID 1224848; active = well fitted curve in the direction sought with a large enough effect in the repeat runs; an effect the other way counts as inactive or inconclusive; also: nearly all actives have a fitted effect of over 50% in size)
# How it was run: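 Quantitative high-throughput format: ERR reporter cells (2,000/well) pre-incubated 6 h, treated 18 h at 37 C with compounds in DMSO alongside positive and negative controls, then read by ONE-Glo luminescence.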
# [10] = qHTS assay to identify small molecule agonists of the estrogen related receptor (ERR) signaling pathway from Tox21 library (AID 1224849); settings: ERR reporter cell line, ONE-Glo luciferase, 18 h; at 92.4 µM (top of the series) unless noted; also: nearly all actives have a fitted effect of over 15% in size
# How it was run: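 Quantitative HTS in agonist format: NTP ERR cell line, compounds transferred in DMSO after 6 h plating, 18 h incubation at 37 C, ONE-Glo luminescence endpoint.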
structure (smiles),measurement,setting,value
Cc1ccc(S(=O)(=O)NC(=O)NC2CCCC2)cc1,Potency,[1],inactive
same,Potency,[2],inactive
same,Potency,[3],inactive
same,outcome,[4],inactive
same,Potency,[5],inactive
same,outcome,[6],inactive
same,Potency,[7],inactive
same,Potency,[8],inactive
CCCCOC(=O)CC#N,Potency,[1],inactive
same,Potency,[2],inactive
same,Potency,[3],inactive
same,outcome,[4],inactive
same,Potency,[5],inactive
same,outcome,[6],inactive
same,Potency,[7],inactive
same,Potency,[8],inactive
C/C(=C(\CCO)SS/C(CCO)=C(\C)N(C=O)Cc1cnc(C)nc1N)N(C=O)Cc1cnc(C)nc1N,Potency,[1],inactive
same,Potency,[2],inactive
same,Potency,[3],inactive
same,outcome,[4],inactive
same,Potency,[9],inactive
same,"activity change, positive = activation",[10],3.66% [at 42.5 µM]
same,outcome,[6],inactive
same,Potency,[7],inactive
same,Potency,[8],inactive
O=C1C=CCCC1,Potency,[1],inactive
same,Potency,[2],inactive
same,Potency,[3],inactive
same,outcome,[4],inactive
same,Potency,[5],inactive
same,outcome,[6],inactive
same,Potency,[7],inactive
same,Potency,[8],inactive
CC(=O)Nc1cccc(N)c1,Potency,[1],inactive
same,Potency,[2],inactive
same,Potency,[3],inactive
same,Potency,[5],inactive
same,Potency,[9],inactive
same,"activity change, positive = activation",[10],-3.33%
same,outcome,[6],inactive
same,Potency,[7],inactive
same,Potency,[8],inactive
CC(C)NC(=O)c1ccccc1N,Potency,[1],inactive
same,Potency,[2],inactive
same,Potency,[3],inactive
same,outcome,[4],inactive
same,Potency,[5],inactive
same,outcome,[6],inactive
same,Potency,[7],inactive
same,Potency,[8],inactive
CCOc1cc(OCC)c(C(C)=O)cc1OCC,Potency,[1],inactive
same,Potency,[2],inactive
same,Potency,[3],inactive
same,Potency,[5],inactive
same,"activity change, positive = activation",[10],-33.9%
same,outcome,[6],inactive
same,Potency,[7],21.5 µM (active)
same,Potency,[8],inactive
CCCCCCCCCCCCSC#N,Potency,[1],inactive
same,Potency,[2],inactive
same,Potency,[3],inactive
same,Potency,[5],inactive
same,Potency,[9],inactive
same,"activity change, positive = activation",[10],0.292%
same,outcome,[6],inactive
same,Potency,[7],inactive
same,Potency,[8],inactive
C[C@H](CN1CCCC1)C(=O)c1ccc(C(F)(F)F)cc1,Potency,[1],inactive
same,Potency,[2],inactive
same,Potency,[3],inactive
same,outcome,[4],inactive
same,Potency,[5],inactive
same,Potency,[8],inactive
Cc1ccc2ccccc2c1[N+](=O)[O-],Potency,[1],inactive
same,Potency,[2],inactive
same,Potency,[3],inactive
same,outcome,[4],inactive
same,Potency,[5],inactive
same,outcome,[6],inactive
same,Potency,[7],inactive
same,Potency,[8],inactive
CCOC(OCC)OCC,Potency,[1],inactive
same,Potency,[2],inactive
same,Potency,[3],inactive
same,outcome,[4],inactive
same,outcome,[6],inactive
same,Potency,[7],inactive
same,Potency,[8],inactive
CC1(C)CC(=O)CC(C)(C)N1,Potency,[1],inactive
same,Potency,[2],inactive
same,Potency,[3],inactive
same,outcome,[4],inactive
same,Potency,[5],inactive
same,outcome,[6],inactive
same,Potency,[7],inactive
same,Potency,[8],inactive
c1ccc(CCNc2nc(-c3ccccc3)cs2)cc1,Potency,[1],inactive
same,Potency,[2],inactive
same,Potency,[3],inactive
same,outcome,[4],inactive
same,outcome,[6],inactive
same,Potency,[7],inactive
same,Potency,[8],inactive
CCOC(=O)CC(O)(CC(=O)OCC)C(=O)OCC,Potency,[1],inactive
same,Potency,[2],inactive
same,Potency,[3],inactive
same,outcome,[4],inactive
same,Potency,[5],inactive
same,outcome,[6],inactive
same,Potency,[8],inactive
O=C(O)c1ccccc1[N+](=O)[O-],Potency,[1],inactive
same,Potency,[2],inactive
same,Potency,[3],inactive
same,outcome,[4],inactive
same,Potency,[5],inactive
same,outcome,[6],inactive
same,Potency,[7],inactive
same,Potency,[8],inactive
O=[N+]([O-])c1ccccc1CCO,Potency,[1],inactive
same,Potency,[2],inactive
same,Potency,[3],inactive
same,outcome,[4],inactive
same,Potency,[5],inactive
same,outcome,[6],inactive
same,Potency,[7],inactive
same,Potency,[8],inactive
OCCOc1cccc(OCCO)c1,Potency,[1],inactive
same,Potency,[2],inactive
same,Potency,[3],inactive
same,Potency,[5],inactive
same,Potency,[9],inactive
same,"activity change, positive = activation",[10],0.271%
same,outcome,[6],inactive
same,Potency,[7],inactive
same,Potency,[8],inactive
CCCCCCOC(=O)c1ccccc1,Potency,[1],inactive
same,Potency,[2],19.5 µM (active)
same,Potency,[3],inactive
same,Potency,[5],inactive
same,Potency,[9],inactive
same,"activity change, positive = activation",[10],5.95%
same,outcome,[6],inactive
same,Potency,[8],inactive
Clc1nc2ccccc2nc1Cl,Potency,[1],inactive
same,Potency,[2],inactive
same,Potency,[3],inactive
same,outcome,[4],inactive
same,Potency,[5],inactive
same,outcome,[6],inactive
same,Potency,[8],inactive
CCCCCCCCNC,Potency,[1],inactive
same,Potency,[2],inactive
same,Potency,[3],inactive
same,outcome,[4],inactive
same,Potency,[5],inactive
same,outcome,[6],inactive
same,Potency,[7],inactive
same,Potency,[8],inactive
C=C[Si](OCC)(OCC)OCC,Potency,[1],inactive
same,Potency,[2],inactive
same,Potency,[3],inactive
same,outcome,[4],inactive
same,outcome,[6],inactive
same,Potency,[7],inactive
same,Potency,[8],inactive
COc1cccc([C@H](O)C2CCN(CCc3ccc(F)cc3)CC2)c1OC,Potency,[1],inactive
same,Potency,[2],inactive
same,Potency,[3],inactive
same,outcome,[4],inactive
same,Potency,[5],inactive
same,outcome,[6],inactive
same,Potency,[8],inactive
COC=O,activation,[1],0.0799% [at 8.39 µM]
same,"activity change, negative = cytotoxicity",[2],10.2% [at 6.97 µM]
same,activation (H2AX phosphorylation),[3],-1.42% [at 14 µM]
same,"activity change, negative = cytotoxicity",[5],-3.81% [at 14 µM]
same,"activity, negative = inhibition",[9],14% [at 8.39 µM]
same,"activity change, positive = activation",[10],6.68% [at 8.39 µM]
same,"activity change, negative = cytotoxicity",[6],4.56% [at 6.97 µM]
same,"activity change, negative = cytotoxic",[7],18.9% [at 6.97 µM]
same,cytotoxicity,[8],-7.29% [at 6.97 µM]
C[C@H](N)C(=O)N[C@@H](C)C(=O)NC1[C@H]2CN(c3nc4c(cc3F)c(=O)c(C(=O)O)cn4-c3ccc(F)cc3F)C[C@@H]12 (stereo not given in full),Potency,[1],inactive
same,Potency,[2],inactive
same,Potency,[3],inactive
same,Potency,[5],inactive
same,Potency,[9],inactive
same,outcome,[6],inactive
same,Potency,[7],inactive
same,Potency,[8],inactive
CCCN(C1CCN(C(=O)C2CCNCC2)CC1)[C@@H]1CCc2ccc(OC)cc2C1,Potency,[1],inactive
same,Potency,[2],inactive
same,Potency,[3],inactive
same,Potency,[5],inactive
same,Potency,[9],inactive
same,"activity change, positive = activation",[10],-8.07%
same,outcome,[6],inactive
same,Potency,[8],inactive
CC(C)(C)NCC(O)COc1ccc(NC(=O)NC2CCCCC2)cc1 (stereo not given),Potency,[1],inactive
same,Potency,[2],inactive
same,Potency,[3],inactive
same,outcome,[4],inactive
same,Potency,[5],inactive
same,Potency,[8],inactive
CCCC(=O)OCc1ccccc1,Potency,[1],inactive
same,Potency,[2],inactive
same,Potency,[3],inactive
same,Potency,[5],inactive
same,Potency,[9],inactive
same,"activity change, positive = activation",[10],0.0767%
same,outcome,[6],inactive
same,Potency,[7],inactive
same,Potency,[8],inactive
C=CC(=O)OCCCCCCCCCC,Potency,[1],inactive
same,Potency,[2],inactive
same,Potency,[3],inactive
same,Potency,[5],inactive
same,Potency,[9],inactive
same,"activity change, positive = activation",[10],2.6%
same,outcome,[6],inactive
same,Potency,[7],inactive
same,Potency,[8],inactive
Nc1ccc(C(=O)Oc2ccccc2)c(O)c1,Potency,[1],inactive
same,Potency,[2],inactive
same,Potency,[3],inactive
same,Potency,[5],inactive
same,Potency,[9],inactive
same,"activity change, positive = activation",[10],83.9% [at 42.5 µM] (active)
same,outcome,[6],inactive
same,Potency,[7],inactive
same,Potency,[8],inactive
